Measurements published in PubChem BioAssay (NCI).
Compounds without any hit were thinned out: in the full panel of roughly 79,000, 15% have a hit. Unmarked numbers belong to inactive results. Active and inactive are the calls of the source. Rule as the data show it: active = growth inhibition above about 70%; inactive = the rest.

Tests used:
[1] = NCI Yeast Anticancer Drug Screen. Data for the rad50 strain (AID 155);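 also: 0% = growth of vehicle-only cultures of the same strain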; conditions: S. cerevisiae rad50 strain growth inhibition; at 50.0 µM; active compounds read high
Summary of the method: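 Vehicle-treated cultures provide the reference for the growth inhibition reported for compound-exposed, repair-deficient yeast.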

[2] = NCI Yeast Anticancer Drug Screen. Data for the mec2-1 strain (AID 157); conditions: S. cerevisiae mec2-1 strain, at 50.0 µM, active compounds read high
Summary of the method: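 Yeast mec2-1 mutant treated with compound. Readout: growth inhibition vs vehicle controls.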

[3] = NCI Yeast Anticancer Drug Screen. Data for the sgs1 mgt1 strain (AID 161);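 also: 0% = growth of cultures given vehicle only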; conditions: S. cerevisiae sgs1 mgt1 strain, at 50.0 µM, active compounds read high
Summary of the method: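 Read-out: growth inhibition vs vehicle controls. Cells: mutant yeast strain deficient in DNA damage repair.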

[4] = NCI Yeast Anticancer Drug Screen. Data for the cln2 rad14 strain (AID 165);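 also: 0% = growth equal to vehicle treated cultures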; conditions: S. cerevisiae cln2 rad14 strain, at 50.0 µM, active compounds read high
Summary of the method: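 cln2 rad14 yeast strain; compound exposure; growth inhibition read vs vehicle controls.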

[5] = NCI Yeast Anticancer Drug Screen. Data for the bub3 strain (AID 167); conditions: S. cerevisiae bub3 mutant strain, at 50.0 µM, active compounds read high
Summary of the method: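 Mutant yeast screening strain plus compound; vehicle-treated cultures serve as the 0% inhibition reference.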

[6] = NCI Yeast Anticancer Drug Screen. Data for the mlh1 rad18 strain (AID 175); conditions: S. cerevisiae mlh1 rad18 strain growth inhibition; at 50.0 µM; active compounds read high
Summary of the method: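 Yeast w/ defined DNA-repair lesions; compound exposure; growth vs vehicle controls → % inhibition.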

SMILES | growth inhibition [1] | growth inhibition [2] | growth inhibition [3] | growth inhibition [4] | growth inhibition [5] | growth inhibition [6]
O=C(NC1CC1)C(Cl)Cl | -0.15% | -25.1% | 5.85% | 11% | -16.4% | -1.15%
c1cc2c(cc1NC1=NCCO1)OCO2 | -23.2% | -18.8% | -3.65% | 0.7% | -13.8% | -25.2%
CC(=O)CP(=O)(O)O | 23.3% | -11.6% | -0.15% | -55.9% | 10.1% | -6.35%
CCN=C=NCCCN(C)C | -18.8% | -8.8% | -23.1% | 0.25% | -41.2% | -6.35%
CC(C)(N)Cc1ccc(N)cc1 | 15.2% | -1.55% | 7.15% | 18.4% | 2.5% | 24.4%
C/C=C(/C)C(=O)O[C@H]1CCN2CC=C(COC(=O)[C@@](O)([C@H](C)OC)C(C)(C)O)[C@H]12 | -17% | -15.8% | 3.65% | 11.6% | 7.55% | -44.2%
ClCCN(CCCl)c1ccc(/C=N/c2nc(-c3ccccc3)cs2)cc1 | 45.6% | 27.9% | 65.4% | 47.4% | -1.75% | 60.9%
CCOC(=S)S.[Pb] | 18.9% | 21.8% | 27.2% | 13.6% | 26.2% | 9.7%
CN1CCNCC1 | 11.1% | -6.55% | -10.5% | -18.4% | 11.5% | 5.75%
CC(=O)C1CCC2C3CCC4CC(O)CCC4(C)C3CCC12C (stereo not given) | 6.2% | -59% | 16.8% | 26.8% | 10% | -7.3%
Cc1ccccc1.[C-]#[O+].[C-]#[O+].[C-]#[O+].[W] | -11.5% | -1.2% | 2% | 28.2% | 24.9% | -8.05%
COc1cc2c(cc1OC)C13CCN4CC5CCOC6CC(=O)N2C1C6C5CC43 (stereo not given) | 8.6% | 6.35% | 21.6% | 10.2% | -7.5% | -72.3%
[CH3][Sb]1([Br])[CH2]CC[CH2]1 | 6.8% | 15.2% | 5.85% | -1.6% | -11.8% | 3.05%
CCCCCCCCCCNP(=O)(Oc1ccccc1)Oc1ccccc1 | -21.8% | 4.05% | -16.4% | -24.5% | -4.75% | -23.9%
CC(O)C[As](=O)(O)c1cccc(Cl)c1 (stereo not given) | 2.05% | 33.9% | 10.3% | -0.7% | 37.5% | 39.5%
CC(C)N([PH2+]N(C(C)C)C(C)C)C(C)C.[C-]#[O+].[C-]#[O+].[C-]#[O+].[C-]#[O+].[C-]#[O+].[Mo] | 9.4% | 15.9% | -2.2% | 17.1% | 6.35% | -1.35%
COc1ccc(CN2CCCN(Cc3ccc(OC)cc3)C2c2ccc(N(CCCl)CCCl)cc2)cc1 | 30.3% | 2.4% | 43.8% | 19.8% | -15.3% | 35.8%
COCC(=O)CP(=O)(OC)OC | -20.6% | -19.6% | -11.6% | 18.6% | -14.7% | 1.35%
O=c1sc2ccccc2n1CC1CS1 (stereo not given) | 22.4% | -10.1% | -8.75% | 5.25% | -27.1% | -0.25%
C/C=C/C(=O)O | 4.3% | -4.65% | -24.5% | 10.2% | -0.05% | -9.75%

SMILES | growth inhibition [1] | growth inhibition [2] | growth inhibition [3] | growth inhibition [4] | growth inhibition [5] | growth inhibition [6]
CC1CC(O)C(=O)C(O[C@@H]2C[C@@H]3CC[C@@H]4[C@H](CC[C@]5(C)C(C6=CC(=O)OC6)CC[C@]45O)[C@@]3(C=O)C[C@H]2O)O1 (stereo not given in full) | 7.95% | 8.5% | -8.1% | -2.6% | -12.8% | -42.9%
O=C1NC2NC3NC(=O)NC3NC2N1 (stereo not given) | 3.6% | 1.85% | 0.2% | -5.25% | 10.2% | -24.4%
CN(C)CCNC(=O)c1ccc(N(CCCl)CCCl)c([N+](=O)[O-])c1[N+](=O)[O-] | 36.4% | 20.4% | 30.8% | 17.6% | 9.65% | 34%
O=NN(Cc1ccccc1)Cc1ccccc1 | 2.55% | 0.1% | 3.1% | 0.5% | 8.6% | 21.4%
COC(=O)C1c2cc(OC)c(OC)cc2C(=O)N2CCc3cc4c(cc3C12)OCO4 (stereo not given) | 15.8% | -14.8% | 0.65% | 12.1% | -3.3% | 9.2%
Nc1nc(N)c(N=Nc2ccc([As](=O)(O)O)c(O)c2)c(N)n1 | -4% | -6.9% | -36% | -18.4% | -43% | -18.1%
O=C(O)c1ccccc1Cl | -8% | -11.5% | 3.75% | 30.9% | 5.2% | 16.4%
O=N[O-].[Co].[NH-]CC[NH-].[NH-]CC[NH-].[NH2-] | 5.35% | 7.5% | -6.25% | 4.95% | 4.85% | -2.4%
CN/N=C(/CCN1CCCC1)CC(c1ccccc1)c1c(O)c2ccccc2oc1=O (stereo not given) | 35.5% | 9% | 29.6% | 35.2% | 31.5% | 37.4%
[C-]#[O+].[C-]#[O+].[C-]#[O+].[CH3][Sn]([c]1ccccc1)[c]1ccccc1.[W].[c-]1[c-][c-][cH-][c-]1 | 98.2% (active) | 99.3% (active) | 98.5% (active) | 97.5% (active) | 99.3% (active) | 97.5% (active)
Cc1cc(Nc2ccc(N(CCCl)CCCl)cc2)c(C)cc1O | 31.7% | 10% | 5.75% | -5.85% | -4.15% | 6.8%
O=S(=O)(O)O.[Cr+3].[NH-]CC[NH-].[NH-]CC[NH-].[NH-]CC[NH-] | -20.7% | -20.1% | 0.75% | -36.5% | 10% | 7.25%
O=c1oc2cc(O)ccc2c(O)c1C(c1ccc2ccccc2c1)c1c(O)c2ccc(O)cc2oc1=O | 8.65% | 31.2% | 36.7% | 35.8% | 17.2% | -17.4%
Oc1ccc(C(c2cc3c(cc2O)OCO3)N2CCNCC2)cc1 (stereo not given) | 21.8% | 25.7% | 25.9% | -22.2% | 18.5% | 31.7%
CCOP(=O)(CC(=O)c1cc2ccccc2[nH]1)OCC | -3.5% | 12.6% | -2.1% | 1.2% | -8.1% | -19.8%
CCC(C)C(=O)OC1CC2(C)C(c3ccoc3)OC(=O)CC23OC2(C)OC34C(OC(=O)C(C)C)C3(O)C(OC(=O)C5(C)OC5C)C5(C)CC3(O)C(C)(C5CC(=O)OC)C14O2 (stereo not given) | 24.4% | 19.1% | 9.3% | 26.9% | 13.1% | -24.3%
CCOC(=O)C(Cc1ccc(N(CCCl)CCCl)cc1)NC(=O)C(NC(C)=O)C(C)C (stereo not given) | 36.9% | 13.3% | 33.2% | 17.4% | 29.7% | 28.4%
NC(Cc1ccc(O)c(F)c1)C(=O)O (stereo not given) | -37.1% | -40.4% | -41.2% | -2.75% | -51.9% | -14.3%
O=C(CN1C(=O)C2CCCCC2C1=O)N1CC1 (stereo not given) | -7.8% | 0.1% | -11.7% | 5.85% | -6.6% | -9.3%
N/C(=N\N=C\c1ccc(O)cc1O)N[N+](=O)[O-] | 12.2% | -0.85% | -3.45% | -41.7% | 3.65% | 4.1%
